Assay results: PubChem BioAssay (NCATS)
Where “and” joins values, the source holds several entries; their conditions need not be identical. Equal values may be shown once. Records with an inconclusive call do not appear. Calls of active or inactive are those of the source. Unless noted, calls come from the whole dose curve; as a rule, active = well fitted curve in the direction sought with a large enough effect; inconclusive = small, poorly fitted or top-dose-only effect, or another doubt; inactive = no such curve, though single readings can be large; an effect the other way counts as inactive or inconclusive.

What was measured:
[1] = Cell Viability - BJ (AID 421; calls by dose curve;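 note: potency is the fitted concentration of half-maximal effect; cells exposed to compound for 40 hours at 37 °C before readout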); conditions: BJ fibroblast viability, qHTS
Method in brief: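 Cytotoxicity in human BJ foreskin fibroblasts is scored as loss of cellular ATP after a 40-hour exposure, measured by luciferase luminescence. Controls are DMSO and 100 uM tamoxifen.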

[2] = Cell Viability - Jurkat (AID 426;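 active = dose-dependent loss of cell ATP signal giving a full or clear fitted curve, ranked by lower potency value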; note: potency is the fitted concentration of half-maximal effect); conditions: qHTS
Method in brief: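 Jurkat (Clone E6-1) cells, 5000/well in complete medium, exposed to compounds for 40 hr at 37C; intracellular ATP measured by CellTiter-Glo luminescence after 20 min at room temperature. AC50 from Hill fits.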

[3] = Cell Viability - Hek293 (AID 427;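 active = compounds whose dose-response curve shows a full or clear partial loss of cell viability, called from curve shape rather than a numeric limit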;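 note: potency is the fitted concentration of half-maximal effect; cells exposed to compound for 40 hours at 37 °C before reading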); conditions: qHTS
Method in brief: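 qHTS, human embryonic kidney (adenovirus-transformed) cells; 40 hr cpd, 37 °C; CellTiter-Glo ATP luminescence. Norm: DMSO = 0, 100 uM tamoxifen = 100% inhibition. Hill-fit AC50.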

[4] = Cell Viability - HepG2 (AID 433; calls by dose curve;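 note: potency is the fitted concentration of half-maximal effect; potency for ATP loss meaning cytotoxicity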); conditions: qHTS
Method in brief: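 HepG2 cells, 1500 per well, treated 40 hr at 37 °C in complete medium; viability from intracellular ATP by CellTiter-Glo luminescence. Normalized to DMSO and 100 uM tamoxifen; AC50 from Hill fit of qHTS concentration-response.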

[5] = Cell Viability - MRC5 (AID 434; calls by dose curve;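 note: potency is the fitted concentration of half-maximal effect; potency reflects cytotoxicity seen as loss of intracellular ATP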); conditions: MRC5 lung fibroblast viability, qHTS
Method in brief: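 MRC5 normal human lung fibroblasts (1500/well) were treated with compounds for 40 hr at 37 °C in complete medium, and viable cells were measured as intracellular ATP by CellTiter-Glo luminescence. AC50 came from Hill fits, normalized to DMSO and 100 uM tamoxifen.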

[6] = Cell Viability - SK-N-SH (AID 435; calls by dose curve;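 note: potency is the fitted concentration of half-maximal effect; compound exposure lasted 40 h at 37 °C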); conditions: SK-N-SH neuroblastoma cell viability qHTS
Method in brief: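 SK-N-SH neuroblastoma cells (1500/well) treated 40 h at 37 °C in complete medium; viability read as cellular ATP by CellTiter-Glo luminescence. Normalized to DMSO and 100 uM tamoxifen; AC50 from Hill fits of qHTS concentration-response.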

[7] = Cell Viability - HUV-EC-C (AID 542); conditions: HUV-EC-C endothelial cell viability, qHTS; series mostly up to 92.2 µM; note: % is set by controls: 0 for no effect and ±100 for the full control effect; nearly all actives have a fitted effect of over 35% in size
Method in brief: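 HUV-EC-C human vascular endothelial cells, 1000/well, exposed to compound for 40 hr at 37 °C in complete medium. Intracellular ATP was read by CellTiter-Glo luminescence. AC50 came from Hill-equation fits of concentration-response data.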

[8] = Cellular Toxicity (caspase-3) HepG2 (AID 654); conditions: HepG2 caspase-3 activation, luminescence, 0% = DMSO only, 100% = tamoxifen; series mostly up to 92.2 µM;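 note: cells exposed to compound for 16 hours before reading; 0% = DMSO alone and 100% = caspase signal from 100 µM tamoxifen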
Method in brief: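 HepG2 cells (1500/well) were treated 16 h at 37 °C in complete medium, then caspase 3/7 activity was read by Caspase-Glo luminescence. Data were normalized to DMSO and 100 uM tamoxifen; AC50 came from Hill-equation fits of qHTS concentration-response.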

[9] = Cellular Toxicity (caspase-3) HUV-EC-C (AID 656); conditions: HUV-EC-C cells, caspase-3 activation (apoptosis), vehicle = 0, 100 µM tamoxifen = 100%; series mostly up to 92.2 µM
Method in brief: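 HUV-EC-C cells (1000/well) in complete medium, compound-treated 16 h at 37 °C; caspase-3/7 activity read by Caspase-Glo 3/7 luminescence. Normalized to DMSO (basal) and 100 uM tamoxifen (100%); AC50 from Hill-equation concentration-response fits.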

[10] = Cellular Toxicity (caspase-3) BJ (AID 658); conditions: BJ fibroblasts, luminescence, normalized: DMSO 0%, staurosporine 100%; series mostly up to 91.7 µM
Method in brief: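 Luminescent aminoluciferin-substrate cleavage reports caspase 3/7 activity in normal human BJ fibroblasts after 16 hr compound exposure at 37 °C. Normalized to DMSO (basal) and 10 uM staurosporine (100%); AC50 from Hill fit of concentration-response.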

[11] = Cellular Toxicity (caspase-3) Mesangial (AID 660); conditions: mesangial cells, normalized: DMSO 0%, 100 µM tamoxifen 100%; series mostly up to 91.7 µM;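 note: cells exposed to compound for 16 h before the caspase read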
Method in brief: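 Human renal glomerular mesangial cells, 1000/well, 5 h at 37 C before 16 h compound treatment. Caspase-Glo 3/7 luminescence after 20 min; normalized to DMSO and 100 uM tamoxifen, AC50 from Hill fit.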

[12] = Cellular Toxicity (caspase-3) SK-N-SH (AID 661); conditions: SK-N-SH caspase-3 activation, qHTS; series mostly up to 91.7 µM
Method in brief: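 Human SK-N-SH neuroblastoma cells, 1500/well, were exposed to compounds for 16 hours at 37 °C. Caspase-Glo 3/7 luminescence was normalized to DMSO (basal) and 10 uM staurosporine (100%), and AC50 came from a Hill fit.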

[13] = Cellular Toxicity (caspase-3) H-4-II-E (AID 663); conditions: H-4-II-E rat hepatoma; Potency: caspase-3 activation; series mostly up to 92.2 µM;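 note: cells exposed to compound for 16 hr before readout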
Method in brief: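 Luminescence from caspase-cleaved aminoluciferin substrate, read 20 min after reagent addition, reports caspase 3/7 activation in rat H-4-II-E cells after 16 hr compound exposure. Normalized to DMSO (basal) and 100 uM tamoxifen (100%); AC50 from Hill fits.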

[14] = Cellular Toxicity (caspase-3) N2a (AID 665); conditions: N2a cells, luminescence, normalized: DMSO 0%, 10 µM staurosporine 100%; series mostly up to 92.2 µM;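 note: compound exposure lasted 16 h at 37 °C before readout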
Method in brief: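 Mouse N2a neuroblastoma cells, 1500 per well, treated 16 h at 37 °C in complete medium; caspase-3/7 activity by Caspase-Glo luminescence after 1 h. Normalized to DMSO and 10 uM staurosporine; AC50 from Hill fits.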

[15] = Cell Viability - LYMP1-002 - Assay at 16 hr (AID 948); conditions: LYMP1-002 lymphoblastoid cell viability; series mostly up to 92.2 µM;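 note: 0% = DMSO alone and full effect = 92 µM tetraoctylammonium bromide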
Method in brief: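 LYMP1-002 human lymphoblastoid cells, 2500/well, were treated with compounds for 16 hr at 37 C in complete medium. Viability was read as intracellular ATP by CellTiter-Glo luminescence, and AC50 was derived from a Hill fit to concentration-response data.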

[16] = MultiTox-Fluor Cytotoxicity Assay - LYMP1-003 - Dead Cells (AID 961); conditions: LYMP1-003 lymphoblastoid cells, dead-cell protease fluorescence; series mostly up to 92.2 µM; note: nearly all actives have a fitted effect of over 70% in size
Method in brief: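 LYMP1-003 lymphoblastoid, 2500 cells/well, 5 hr settle then 16 hr cpd at 37 C; MultiTox-Fluor reagent 60 min RT; Ex/Em 485/520 dead-cell signal; norm. DMSO = 0%, 15 uM tetraoctylammonium bromide = 100%; Hill AC50.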

[17] = Cell Viability - LYMP2-023 (AID 975); conditions: LYMP2-023 lymphoblastoid cell viability; series mostly up to 92.2 µM;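 note: cellular ATP measured by luciferase luminescence as viability proxy; cells exposed to compound for 24 hours at 37 °C; plate controls were DMSO only for no effect and 92 µM tetraoctylammonium bromide control for full effect; nearly all actives have a fitted effect of over 55% in size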
Method in brief: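 LYMP2-023 human lymphoblastoid cells, 2500/well, preincubated 5 hr at 37 C, then compound-treated 24 hr at 37 C in complete medium. CellTiter-Glo luminescence (ATP) after 30 min at room temperature; AC50 from Hill-equation fits; tetraoctylammonium bromide positive control.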

[18] = Cell Viability - LYMP2-008 (AID 980); conditions: LYMP2-008 lymphoblastoid cell viability, qHTS; series mostly up to 92.2 µM;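 note: cells exposed to compound for 24 h at 37 °C; % is set by controls: 0 for no effect and ±100 for the full control effect; nearly all actives have a fitted effect of over 60% in size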
Method in brief: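 LYMP2-008 lymphoblastoid cells (2500/well) plated 5 h, then treated 24 h at 37 C in complete medium. Viability read as intracellular ATP by CellTiter-Glo luminescence after 30 min at room temperature; AC50 from Hill fits.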

[19] = qHTS Assay for Identification of Small Molecule Inducers of Hypoxia Response (AID 2120; active = well fitted curve in the direction sought with a large enough effect in the signal ratio, with a control signal flat, not every such curve was filed as active; the % refers to the signal ratio; note: 0% is about no effect); conditions: hypoxia response reporter cells, beta-lactamase ratio readout; series mostly up to 104 µM
Method in brief: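 HRE-bla ME-180 cells in Opti-MEM with 0.5% dialyzed FBS, pre-plated 4-5 h, then compound titration for 17 h at 37 degrees Celsius. CCF4 loaded 2.5 h at room temperature; 460/530 nm ratio gave %Activity and AC50 for induction.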

[20] = qHTS assay for cell viability of HEK293 cells (AID 743288); conditions: ATP luminescence (CellTiter-Glo), 18 h, active compounds read low; note: % is set by controls: 0 for no effect and ±100 for the full control effect; nearly all actives have a fitted effect of over 50% in size
Method in brief: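 Parental HEK293 cells, 2,000 per well, preincubated at least 5 h at 37 C, then exposed to compounds in DMSO for 18 h at 37 C. Viability by CellTiter-Glo ATP luminescence after 30 min at room temperature.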

O=[N+]([O-])c1ccc2c3c(cccc13)CC2
inactive: Potency [1] > 92 µM | Potency [2] > 92 µM | Potency [3] > 92 µM | Potency [4] > 92 µM | Potency [5] > 92 µM | Potency [6] > 92 µM | Potency [7] | outcome [8] | outcome [9] | outcome [10] | outcome [11] | Potency [12] | Potency [13] | outcome [14] | outcome [15] | Potency [16] | Potency [17] | Potency [18] | Potency [19] | max response [20] -14% and -2.65%

ClCC(Cl)Cl
inactive: Potency [1] > 92 µM | Potency [2] > 92 µM | Potency [3] > 92 µM | Potency [4] > 92 µM | Potency [5] > 92 µM | Potency [6] > 92 µM | Potency [7] | outcome [8] | outcome [9] | outcome [10] | outcome [11] | Potency [12] | Potency [13] | outcome [14] | outcome [15] | Potency [16] | Potency [17] | Potency [18] | Potency [19] | max response [20] -18.4%

CCCCOC(C)=O
inactive: Potency [1] > 92 µM | Potency [2] > 92 µM | Potency [3] > 92 µM | Potency [4] > 92 µM | Potency [5] > 92 µM | Potency [6] > 92 µM | Potency [7] | outcome [8] | outcome [9] | outcome [10] | outcome [11] | Potency [12] | Potency [13] | outcome [14] | outcome [15] | Potency [16] | Potency [17] | Potency [18] | Potency [19] | max response [20] -4.32%

Nc1ncc([N+](=O)[O-])s1
inactive: Potency [1] > 92 µM | Potency [2] > 92 µM | Potency [3] > 92 µM | Potency [4] > 92 µM | Potency [5] > 92 µM | Potency [6] > 92 µM | Potency [7] | outcome [8] | outcome [9] | outcome [10] | outcome [11] | Potency [12] | Potency [13] | outcome [14] | outcome [15] | Potency [16] | Potency [17] | Potency [18] | Potency [19] | max response [20] -7.17%

Oc1ccc(Cl)c(Cl)c1
inactive: Potency [1] > 92 µM | Potency [2] > 92 µM | Potency [3] > 92 µM | Potency [4] > 92 µM | Potency [5] > 92 µM | Potency [6] > 92 µM | Potency [7] | outcome [8] | outcome [9] | outcome [10] | outcome [11] | Potency [12] | Potency [13] | outcome [14] | outcome [15] | Potency [16] | Potency [17] | Potency [18] | Potency [19] | max response [20] 7.88%

O=S(=O)(Cl)c1ccccc1
inactive: Potency [1] > 92 µM | Potency [2] > 92 µM | Potency [3] > 92 µM | Potency [4] > 92 µM | Potency [5] > 92 µM | Potency [6] > 92 µM | Potency [7] | outcome [8] | outcome [9] | outcome [10] | outcome [11] | Potency [12] | Potency [13] | outcome [14] | outcome [15] | Potency [16] | Potency [17] | Potency [18] | Potency [19] | max response [20] 1.81% and -4.13%

C=CCBr
inactive: Potency [1] > 92 µM | Potency [2] > 92 µM | Potency [3] > 92 µM | Potency [4] > 92 µM | Potency [5] > 92 µM | Potency [6] > 92 µM | Potency [7] | outcome [8] | outcome [9] | outcome [10] | outcome [11] | Potency [12] | Potency [13] | outcome [14] | outcome [15] | Potency [16] | Potency [17] | Potency [18] | Potency [19] | max response [20] -2.53%
